miR-122 inh: activators of miR-122 sensor in Huh7 cells; Huh7 psiCHECK-miR122 Renilla luciferase sensor, 48 h; activation, % at 12.5 µM; 0.14% of 340,000 active; AID 623901;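 active = mean activation of 30% or more, with every replicate also reaching 30%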;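 note: 0% = median of neutral control wells and 100% = median of positive control wells; higher luciferase signal means stronger suppression of miR-122 activity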
* marks the source's active call; other numbers are inactive results. The entries come from a sample that favours hits as a whole.

What do the screens show for `C=CCc1c(OC)ccc2ccc(=O)oc12`?
miR-122 inh: 32*

Results for C/C=C/c1ccc2c(c1)O[C@H](CN(C)C(=O)Nc1ccc(OC)cc1)[C@H](C)CN([C@@H](C)CO)S2(=O)=O ?
miR-122 inh: 6

Results for COc1ccc(NC(=O)N(C)C[C@@H]2Oc3ncc(C4=CCCC4)cc3C(=O)N([C@H](C)CO)C[C@H]2C)cc1 ?
miR-122 inh: -6

What do the screens show for `CC(C)NC(=O)N(C)C[C@H]1Oc2cc(-c3ccccc3)ccc2S(=O)(=O)N([C@H](C)CO)C[C@@H]1C`?
miR-122 inh: -12

What do the screens show for `C[C@@H]1CN([C@H](C)CO)C(=O)c2cc(-c3cncnc3)cnc2O[C@@H]1CN(C)Cc1ccncc1`?
miR-122 inh: 3

Results for Nc1cccc2nc3ccccc3cc12 ?
miR-122 inh: 51*

What do the screens show for `CCCNC(=O)N(C)C[C@H]1Oc2ncc(C#C[C@@H](C)O)cc2C(=O)N([C@H](C)CO)C[C@H]1C`?
miR-122 inh: 5

How did O=S(=O)(C/C(=C/CO)S(=O)(=O)c1ccccc1)c1ccccc1 do in these assays?
miR-122 inh: 72*

What do the screens show for `C/C=C/c1cnc2c(c1)C(=O)N([C@@H](C)CO)C[C@@H](C)[C@H](CN(C)C(=O)Nc1cccc(OC)c1)O2`?
miR-122 inh: -15

Results for C[C@H](CO)N1C[C@H](C)[C@H](CN(C)C(=O)C2CC2)Oc2cc(-c3ccc(C#N)cc3)ccc2S1(=O)=O ?
miR-122 inh: -7

What do the screens show for `C[C@H]1CN([C@@H](C)CO)C(=O)c2cc(/C=C/c3ccccc3)cnc2O[C@H]1CN(C)C(=O)C1CCOCC1`?
miR-122 inh: -9

What do the screens show for `COc1ccc(Oc2ccc(N/C=C3\CCCC3=O)cc2)cc1`?
miR-122 inh: 36*

How did C[C@H]1CN([C@@H](C)CO)S(=O)(=O)c2ccc(C#CC3CC3)cc2O[C@H]1CN(C)C(=O)C1CC1 do in these assays?
miR-122 inh: -14

What do the screens show for `CC(C)C#Cc1ccc2c(c1)O[C@@H](CN(C)Cc1ccncc1)[C@H](C)CN([C@H](C)CO)S2(=O)=O`?
miR-122 inh: -3

Results for C[C@@H]1CN([C@@H](C)CO)C(=O)c2cc(-c3ccncc3)cnc2O[C@@H]1CN(C)C(=O)Cc1ccccn1 ?
miR-122 inh: 0

How did C[C@@H]1CN([C@H](C)CO)C(=O)c2cc(-c3cccc(F)c3)cnc2O[C@H]1CN(C)CC1CCCC1 do in these assays?
miR-122 inh: 9

How did CC(=O)N(C)C[C@H]1Oc2cc(C#C[C@H](C)O)ccc2S(=O)(=O)N([C@H](C)CO)C[C@H]1C do in these assays?
miR-122 inh: 4

How did CCCC#Cc1cnc2c(c1)C(=O)N([C@@H](C)CO)C[C@H](C)[C@@H](CN(C)Cc1cccnc1)O2 do in these assays?
miR-122 inh: 3

What do the screens show for `COCC#Cc1cnc2c(c1)C(=O)N([C@@H](C)CO)C[C@@H](C)[C@H](CN(C)S(=O)(=O)c1cccc(OC)c1)O2`?
miR-122 inh: 1

Results for CCCN(C)C[C@@H]1Oc2cc(C#CC(C)C)ccc2S(=O)(=O)N([C@@H](C)CO)C[C@H]1C ?
miR-122 inh: 5

How did CCC(=O)Nc1ccc2c(c1)C(=O)N(C)C[C@@H](OC)[C@@H](C)CN(C(C)=O)[C@@H](C)CO2 do in these assays?
miR-122 inh: -3

How did COCC#Cc1ccc2c(c1)O[C@H](CN(C)C(=O)COC)[C@@H](C)CN([C@H](C)CO)S2(=O)=O do in these assays?
miR-122 inh: 1

Results for C[C@@H]1CN([C@H](C)CO)C(=O)c2cc(Br)cnc2O[C@@H]1CN(C)Cc1cccc(F)c1 ?
miR-122 inh: 3

What do the screens show for `CCCNC(=O)N1C[C@@H](C)[C@H](OC)CN(C)C(=O)c2cc(NS(=O)(=O)CC)ccc2OC[C@@H]1C`?
miR-122 inh: 1

What do the screens show for `C[C@H]1CN([C@@H](C)CO)S(=O)(=O)c2ccc(C#CC(C)(C)O)cc2O[C@@H]1CN(C)CC1CC1`?
miR-122 inh: 3

How did COC(=O)C[C@@H]1CC[C@@H]2[C@@H](COc3ccc(NC(=O)Nc4cccc(C#N)c4)cc3C(=O)N2C)O1 do in these assays?
miR-122 inh: 48*

What do the screens show for `O=C(CCCCCCC(=O)Nc1ccccc1)NO`?
miR-122 inh: -232

Results for C[C@@H]1CN([C@@H](C)CO)S(=O)(=O)c2ccc(C#Cc3cccc(F)c3)cc2O[C@H]1CN(C)C(=O)CN1CCOCC1 ?
miR-122 inh: -2

What do the screens show for `C/C=C/c1cnc2c(c1)C(=O)N([C@@H](C)CO)C[C@H](C)[C@H](CN(C)C(=O)Nc1ccccc1F)O2`?
miR-122 inh: 2

What do the screens show for `C[C@@H]1CN([C@@H](C)CO)C(=O)c2cc(-c3ccc(F)cc3)cnc2O[C@@H]1CN(C)C(=O)c1cccnc1`?
miR-122 inh: 3

What do the screens show for `Cc1ccc(S(=O)(=O)NCC[C@@H]2CC[C@@H](NC(=O)c3cnccn3)[C@H](CO)O2)cc1`?
miR-122 inh: -101

Results for CCCn1c(CC)nc([N+](=O)[O-])c1S(=O)(=O)c1ccccc1 ?
miR-122 inh: 48*

Results for C[C@@H]1CN([C@@H](C)CO)S(=O)(=O)c2ccc(C#Cc3ccncc3)cc2O[C@@H]1CN(C)C(=O)C1CCOCC1 ?
miR-122 inh: 33*

How did CO[C@@H]1CN(C)C(=O)c2ccc(NC(=O)C3CCC3)cc2OC[C@H](C)NC[C@@H]1C do in these assays?
miR-122 inh: -4

Results for C[C@@H]1CN([C@H](C)CO)C(=O)c2cc(C3=CCCCC3)cnc2O[C@@H]1CN(C)C(=O)Cc1ccccc1 ?
miR-122 inh: 0

Results for COc1ccccc1N(CC(=O)N1CCCCC1C)S(=O)(=O)c1ccc(Cl)cc1 (stereo not given) ?
miR-122 inh: -128

What do the screens show for `CC(C)NC(=O)Nc1ccc2c(c1)C(=O)N(C)[C@@H]1CC[C@@H](CC(=O)NCC(F)(F)F)O[C@@H]1CO2`?
miR-122 inh: 37*

How did C[C@@H]1CN([C@@H](C)CO)S(=O)(=O)c2ccc(-c3cccc(C(=O)N(C)C)c3)cc2O[C@H]1CN(C)C(=O)Nc1ccccc1 do in these assays?
miR-122 inh: -7

Results for C[C@@H]1CN([C@H](C)CO)S(=O)(=O)c2ccc(/C=C/c3ccccc3)cc2O[C@H]1CN(C)C(=O)c1cccnc1 ?
miR-122 inh: -16

Results for C[C@H]1CN([C@@H](C)CO)S(=O)(=O)c2ccc(C#CC3CC3)cc2O[C@@H]1CN(C)Cc1ccccn1 ?
miR-122 inh: -66

How did CCCNC(=O)N(C)C[C@H]1Oc2ncc(C#CCC3CCCC3)cc2C(=O)N([C@@H](C)CO)C[C@@H]1C do in these assays?
miR-122 inh: -9

What do the screens show for `C/C=C/c1cnc2c(c1)C(=O)N([C@H](C)CO)C[C@H](C)[C@H](CN(C)CC1CCOCC1)O2`?
miR-122 inh: -4

Results for C[C@H](CO)N1C[C@H](C)[C@@H](CN(C)Cc2ccc(Oc3ccccc3)cc2)Oc2ncc(-c3cccnc3)cc2C1=O ?
miR-122 inh: 0

How did C[C@@H]1CN([C@@H](C)CO)S(=O)(=O)c2ccc(-c3ccccc3F)cc2O[C@@H]1CN(C)Cc1cccnc1 do in these assays?
miR-122 inh: 49*

High-throughput results: PubChem BioAssay, Broad Institute
